Screening data from PubChem BioAssay.
CtBP-E1A blk: qHTS Assay for Inhibitors of the CtBP/E1A Interaction. CtBP / adenovirus E1A interaction (AlphaScreen). AlphaScreen GST-E1A/His-CtBP binding, 1536-well; stronger effect = lower value. activity change, % (concentration not given with the values). hit rate 0.49% among 340,000. AID 651724, 2012; in the data active = activity change below about -65%; inconclusive = mostly about -30% to -63%
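GST-E1A and His-tagged CtBP (125 nM each as 5X stock) were preincubated with pin-transferred compound for 2 h at 37 °C in the dark, then glutathione donor and nickel acceptor beads were added for 1 h before AlphaScreen reading.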
IL1B secr inh: qHTS for Inhibitors of Inflammasome Signaling: IL-1-beta AlphaLISA Primary Screen; hit rate 4.7% among 360,000; activity change, % at 57.5 µM; THP-1 LPS/ATP IL-1B secretion, AlphaLISA, 16 h; stronger effect = lower value; in the data active = activity change below about -50%; inconclusive = mostly about -30% to -49%
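Secreted IL-1B measured by AlphaLISA bead assay after 16 h compound exposure of THP-1 cells; compounds (final up to 57.5 uM) added 1 h before LPS (250 ng/mL) and ATP (1.25 mM) stimulation; lower signal means less secretion.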
Six1-Eya2 inh: qHTS Assay for Inhibitors of the Six1/Eya2 Interaction; AlphaScreen GST-Six1/His-Eya2 binding, biochemical; stronger effect = lower value; activity change, % (test concentration not listed); hit rate 0.56% among 360,000; AID 651725, 2012; in the data active = activity change below about -65%; inconclusive = mostly about -30% to -63%
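AlphaScreen with GST-Six1 and His-Eya2 (5X mix: 250 nM and 500 nM), glutathione donor and nickel acceptor beads; buffer 50 mM Tris pH 8.0, 300 mM NaCl, 1 mM TCEP; 1 h at 37 C in the dark.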
TDP1 cell CPT: qHTS for Inhibitors of human tyrosyl-DNA phosphodiesterase 1 (TDP1): qHTS in cells in presence of CPT; chicken DT40 Tdp1-/-;hTDP1 cells + 20 nM CPT, ATP luminescence, 48 h; Potency, µM (doses to about 46.2 µM), inactives show at the top dose activity change, negative = growth inhibition, most hits filed as inhibitors; hit rate 12% among 420,000; AID 686979, 2013; note: potency is the fitted concentration of half-maximal effect; nearly all actives have a fitted effect of over 55% in size
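Cell growth measured by CellTiter-Glo luminescence after a minimum 48 h, 37 C compound exposure with 20 nM CPT in Tdp1-knockout DT40 cells stably expressing hTDP1, seeded 400/well; qHTS titration format.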
TDP1 cell noCPT: qHTS for Inhibitors of human tyrosyl-DNA phosphodiesterase 1 (TDP1): qHTS in cells in absence of CPT. hit rate 15% among 420,000. AID 686978, 2013. DT40 Tdp1-/- hTDP1 cells, no CPT, ATP luminescence, 48 h. Potency, µM (titrated, usually from 46.2 µM), inactives show at the top dose activity change, negative = growth inhibition, usual class: inhibitors; note: potency is the fitted concentration of half-maximal effect; nearly all actives have a fitted effect of over 55% in size
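Chicken DT40 Tdp1-/- cells stably complemented with human TDP1 were seeded at 400 cells/well with DMSO in place of 20 nM camptothecin. After compound pinning, cells grew at least 48 hr at 37 °C; viability read by CellTiter-Glo luminescence.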
TDP1 block: qHTS Assay for Inhibitors of Tyrosyl-DNA Phosphodiesterase (TDP1); AID 485290, 2010; Tyrosyl-DNA phosphodiesterase 1 (Homo sapiens), Q9NUW8; hit rate 0.28% among 350,000; recombinant TDP1, AlphaScreen DNA substrate cleavage; Potency, µM (titrated, usually from 130 µM), for the others: at the top dose activity change, negative = inhibition, hits mostly inhibitors; note: potency is the fitted concentration of half-maximal effect; nearly all actives have a fitted effect of over 40% in size
Target sequence (Q9NUW8 whole entry, looked up): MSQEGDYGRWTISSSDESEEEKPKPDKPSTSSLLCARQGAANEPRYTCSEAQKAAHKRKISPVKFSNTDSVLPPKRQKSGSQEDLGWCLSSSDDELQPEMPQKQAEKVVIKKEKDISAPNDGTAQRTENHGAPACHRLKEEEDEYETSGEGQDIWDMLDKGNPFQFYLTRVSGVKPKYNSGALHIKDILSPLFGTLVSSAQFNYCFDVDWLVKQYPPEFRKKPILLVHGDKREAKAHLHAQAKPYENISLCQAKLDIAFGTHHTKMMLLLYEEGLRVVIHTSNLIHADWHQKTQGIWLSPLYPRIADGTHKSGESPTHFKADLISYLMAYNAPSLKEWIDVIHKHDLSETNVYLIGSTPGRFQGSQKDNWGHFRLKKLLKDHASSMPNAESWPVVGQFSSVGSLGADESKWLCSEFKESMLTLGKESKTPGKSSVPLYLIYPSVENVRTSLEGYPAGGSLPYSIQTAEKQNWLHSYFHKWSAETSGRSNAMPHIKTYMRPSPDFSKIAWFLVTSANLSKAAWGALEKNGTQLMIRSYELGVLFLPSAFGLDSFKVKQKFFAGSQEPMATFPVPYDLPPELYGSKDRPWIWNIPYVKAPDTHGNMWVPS
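Steps: enzyme plus compound, 15 min RT; add biotin/phosphotyrosine-FITC oligonucleotide (15 nM final), react 5 min; add donor/acceptor beads (10 ug/ml final), 10 min; read AlphaScreen. Tdp1 at 1 nM final.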
* = called active by the depositor; ? = inconclusive; / = no result shown; [ ] = another dose, or the depositor's remark. A selection: hits, their analogues and other compounds. The true share with any hit is near 18%. Unless noted, calls come from the whole dose curve; as a rule, active = well fitted curve in the direction sought with a large enough effect; inconclusive = small, poorly fitted or top-dose-only effect, or another doubt; inactive = no such curve, though single readings can be large; an effect the other way counts as inactive or inconclusive. % is set by controls: 0 for no effect and ±100 for the full control effect.

SMILES | CtBP-E1A blk | IL1B secr inh | Six1-Eya2 inh | TDP1 cell CPT | TDP1 cell noCPT | TDP1 block
CCCOc1ccc(C(O)(CCC)CCN2CCCCC2)cc1 (centres undefined) | -4 | -10 | 6 | 21µM* | 23µM* | 0%
CCCN(CCC)C(=O)C1CCC(CNS(=O)(=O)c2cccc3nsnc23)CC1 (centres undefined) | -9 | -5 | -1 | ? | ? | 5%
O=C1/C(=C/c2ccco2)CCc2ccccc21 | -5 | ? | -1 | 3% | -13% | -3%
COCCn1c(=NC(=O)c2sc3ccccc3c2Cl)sc2cc(S(N)(=O)=O)ccc21 | -16 | 17 | 2 | ? | 13µM* | 2%
CC(=O)OC1COC(OC2C(O)C(C)OC(OC3C(OC4CCC5(C)C(CCC6(C)C5CC=C5C7CC(C)(C)CCC7(C(=O)O)CCC56C)C4(C)CO)OCC(O)C3O)C2O)C(O)C1OC(C)=O (centres undefined) | / | / | / | / | / | -4%
N#C/C(=C\C=C\c1ccccc1[N+](=O)[O-])C(=O)NCc1ccccc1 | -14 | -102* | -2 | 4.6µM* | 6.5µM* | /
C#CCOCCOCCOCCNc1nc(N2CCN(C(=O)CCCCCCCCCCNC(=O)[C@@H](CCSC)n3cc(CCO)nn3)CC2)nc(N2CCN(C(=O)CCCCCCCCCCNC(=O)[C@H](CO)n3cc(CCCCCN)nn3)CC2)n1 | -2 | -82* | -13 | ? | ? | 5%
CC(CCc1ccccc1)NC(=O)CSc1n[nH]c(-c2ccc(F)cc2)n1 (centres undefined) | / | / | / | ? | 23µM* | 5%
O=C(CSc1nnc2scc(-c3ccccc3)n12)N1CCN(Cc2ccccc2)CC1 | -9 | ? | 4 | -28% | ? | 2%
COc1ccc(-c2c(N)nnc3c2[nH]c2ccccc23)cc1OC | -8 | -64* | -11 | ? | 21µM* | 3%
Cc1ccc(-c2nc3nc(C)cc(N4CCN(c5cccc(C)c5)C(C)C4)n3n2)cc1 (centres undefined) | / | / | / | -13% | ? | -2%[12.3 µM]
CSCC[C@H](NC(=O)c1cccnc1)c1nnc2ccccn12 | 7 | -20 | 6 | 3% | 17% | 2%
Clc1ccc(OCCN2CCCCC2)cc1Cl | 17 | 35 | -8 | -21% | ? | -6%
NS(=O)(=O)c1ccc(N2N=C(c3ccc(Br)cc3)CC2c2ccc(F)cc2)cc1 (centres undefined) | 53 | -76* | 36 | ? | ? | -11%
Cc1cc(C)c2c(NC(=S)Nc3ccccc3)n[nH]c2n1 | 2 | 8 | -10 | ? | ? | 4%
O=C(NCc1cccc(Cl)c1)C1Cc2c(-c3cccc(F)c3)ccnc2O1 (centres undefined) | 2 | -10 | -2 | 21µM* | 26µM* | /
COc1cc(OC)cc(-c2nc(-c3cccc(C)c3)no2)c1 | / | / | / | -19% | ? | -1%
O=C(CSc1ccc(Cl)cc1)N1CCC(c2nc3ccccc3s2)CC1 | -3 | -2 | 7 | 26µM* | ? | 0%
COc1ccccc1NC(=O)CSC1=Nc2ccccc2C2=NC(CCC(=O)NCCc3ccccc3)C(=O)N12 (centres undefined) | / | / | / | ? | 23µM* | 0%
C[C@H](O)[C@@H]1C(=O)N2CCc3ccc(N4CCN(C)CC4)cc3[C@@H]2C[C@@H]1N(C)C(=O)NC1CCCCC1 | 5 | 5 | 4 | 1% | -18% | /
Cc1cccc(N2CCN(C(=O)CCCn3c(=O)[nH]c4ccsc4c3=O)CC2C)c1 (centres undefined) | -11 | -20 | -7 | -14% | 26µM* | 5%
CC(C)N(Cc1ccccc1)S(=O)(=O)c1ccc(F)cc1 | 19 | -20 | 9 | ? | 9.2µM* | /
FC(F)(F)c1nnc(-c2ccccc2)nc1Sc1ccc(Cl)cc1 | 9 | -98* | -2 | 5.2µM* | 6.5µM* | 0%
Cc1noc(C)c1-c1cc(N2CCN(C)CC2)ncn1 | / | / | / | -12% | -1% | /
Cc1ccc(C)c(CN2CCC(CNC(=O)Nc3ccc(F)c(Cl)c3)CC2)c1 | -19 | -92* | -12 | 29µM* | ? | /
SMILES | CtBP-E1A blk | IL1B secr inh | Six1-Eya2 inh | TDP1 cell CPT | TDP1 cell noCPT | TDP1 block
O=C(CCNS(=O)(=O)c1ccc(Br)s1)NCc1ccccc1 | -2 | 18 | 3 | -4% | -12% | 1%
CC1=C(C(=O)N2CCOCC2)CC(CC(=O)NC2CCCC2)C(=O)N1Cc1ccc(C(C)(C)C)cc1 (centres undefined) | 1 | -11 | 6 | ? | ? | /
Cc1ccc(-n2ncc3c(=O)n(CC(=O)N4CCN(c5ccccc5F)CC4)cnc32)cc1C | -1 | 15 | -9 | -27% | -20% | 1%
C=CCn1c(-c2cccnc2Cl)nc2ccccc21 | -17 | -12 | -15 | 1% | 5% | 6%
O=C(CCNC(=O)c1ccccc1Cl)Nc1cccc(C(F)(F)F)c1 | / | -19 | -1 | -10% | -18% | -1%
O=c1[nH]c(=O)n(-c2ccc(F)cc2)c2c1C(C(F)(F)F)(C(F)(F)F)N=C(c1ccc(F)cc1)N2 | 10 | ? | 2 | 4.6µM* | 3.3µM* | 4%
Cc1ccc(C(=O)N/N=C/c2ccc([N+](=O)[O-])s2)cc1 | -5 | -19 | -5 | 8.2µM* | 7.3µM* | ?
COc1ccc(N(CC(=O)NCCSCc2ccccc2Cl)S(C)(=O)=O)cc1Cl | -2 | 0 | 0 | 12µM* | ? | 2%
